Inconclusive results are not listed. Activity calls are given as the source filed them. Unless noted, the call rests on the fitted dose curve.
Experiments:
[1] = qHTS assay to identify small molecule agonists of the vitamin D receptor (VDR) signaling pathway - cell viability counter screen (AID 743224; active means well fitted curve in the direction sought with a large enough effect in the repeat runs; an effect the other way counts as inactive or inconclusive; further: series mostly up to about 63 µM; nearly all actives have a fitted effect of over 50% in size)
Procedure, shortened: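 In parallel with the bla FRET readout, cytotoxicity toward VDR-bla cells after 16 h compound exposure was assessed by CellTiter-Glo, with luminescence recorded after a 30 min room-temperature incubation.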

[2] = qHTS assay to identify small molecule antagonists of the vitamin D receptor (VDR) signaling pathway - cell viability counter screen (AID 743225; active means well fitted curve in the direction sought with a large enough effect in the repeat runs; an effect the other way counts as inactive or inconclusive; further: nearly all actives have a fitted effect of over 50% in size)
Procedure, shortened: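 Luminescent cell viability (CellTiter-Glo) in VDR-bla HEK 293T cells after 16 h compound exposure at 37C in the presence of 3 nM final 1-alpha,25-dihydroxy vitamin D3.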

[3] = qHTS assay to identify small molecule agonists of the NFkB signaling pathway (AID 1159509; active means well fitted curve in the direction sought with a large enough effect in the signal ratio in the repeat runs, not every such curve was filed as active; the % refers to the signal ratio; further: series mostly up to about 61 µM)
Procedure, shortened: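 Pathway activation was measured in ME-180 cells stably expressing beta-lactamase under NF-kB response element control. Substrate cleavage was read as the 460/530 nm emission shift after 5 hr compound incubation.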

[4] = qHTS assay to identify small molecule agonists of the NFkB signaling pathway - cell viability counter screen (AID 1159515); further: series mostly up to about 61 µM; nearly all actives have a fitted effect of over 55% in size
Procedure, shortened: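 Plate 2,000 NFkB-bla ME-180 cells/well; incubate overnight. Add compounds, 5 hr at 37 C. Add FRET substrate, 1.5 hr RT. Add CellTiter-Glo, 30 min RT; read luminescence.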

[5] = qHTS assay to identify small molecule agonists of the endoplasmic reticulum stress response signaling pathway (AID 1159516; active means well fitted activation curve with a large enough effect in the signal ratio in the repeat runs, not every such curve was filed as active; the % refers to the signal ratio)
Procedure, shortened: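 Beta-lactamase expression from the ER stress response element in HeLa reporter cells is quantified with the LiveBLAzer B/G FRET substrate, read at 405 nm excitation after 2 hr at room temperature, following 5 hr compound treatment at 37 C.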

[6] = qHTS assay to identify small molecule agonists of the endoplasmic reticulum stress response signaling pathway - cell viability counter screen (AID 1159517); further: series mostly up to about 61 µM; nearly all actives have a fitted effect of over 50% in size
Procedure, shortened: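 In parallel with the ESRE reporter read, cytotoxicity was scored by CellTiter-Glo luminescence (30 min, room temperature) on HeLa ESRE-bla cells dosed for 5 hr.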

[7] = qHTS assay to identify small molecule antagonists of the retinoid-related orphan receptor gamma (ROR-gamma) signaling pathway - cell viability counter screen (AID 1159520; active means well fitted curve in the direction sought with a large enough effect in the repeat runs; an effect the other way counts as inactive or inconclusive; further: nearly all actives have a fitted effect of over 50% in size)
Procedure, shortened: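 Tet-on ROR gamma CHO cells were given compounds for 2 hr, then doxycycline hyclate at 1 uM final, and incubated 16 hr at 37 C. Viability was measured as ATP content by CellTiter-Glo luminescence.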

[8] = biological target: Nuclear receptor ROR-gamma (Homo sapiens) (UniProt P51449); assay: qHTS assay to identify small molecule antagonists of the retinoid-related orphan receptor gamma (ROR-gamma) signaling pathway (AID 1159521; active means well fitted curve in the direction sought with a large enough effect in the repeat runs; an effect the other way counts as inactive or inconclusive)
Procedure, shortened: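 CHO cells expressing RORγ under a TET-on promoter, luciferase under RORE control. Dox 1 uM final, 16 h; compounds added 2 h prior. Luminescence decrease measured.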

[9] = qHTS assay to identify small molecule agonists of the AP-1 signaling pathway - cell viability counter screen (AID 1159525); further: nearly all actives have a fitted effect of over 55% in size
Procedure, shortened: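 Same-well cytotoxicity counter screen of the Tox21 10K library in ME-180 cells. The readout is ATP-dependent luminescence after 5 h compound treatment. Data are normalised to DMSO and tetra n-octyl ammonium bromide controls.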

[10] = qHTS assay to identify small molecule agonists of the AP-1 signaling pathway (AID 1159526)

Measured: Potency

CC(NC(CCc1ccccc1)C(=O)O)C(=O)N1C(=O)N(C)CC1C(=O)O (stereo unspecified)
inactive: all assays above

O=C1CCCN1C1CCCCC1
not listed: [2]
inactive: all other assays above

CN(C)CCCSc1ccccc1NC(=O)/C=C/c1ccccc1
inactive: all assays above

c1cnc(N2CCN(Cc3ccc4c(c3)OCO4)CC2)nc1
not listed: [2]
inactive: all other assays above

O=C(c1ccccc1)C1CCCCC1
not listed: [1] | [2]
inactive: all other assays above

NC(=O)c1cn(Cc2c(F)cccc2F)nn1
inactive: all assays above

COCCCOCCCOC
inactive: all assays above

Nc1cc(=O)[nH]c(N)n1
inactive: all assays above

Cc1cnc(NS(=O)(=O)c2ccc(N)cc2)nc1
inactive: all assays above

CC(C(=O)O)c1ccc(CC2CCCC2=O)cc1 (stereo unspecified)
inactive: all assays above

CC(=O)Nc1c(I)cc(I)c(C(=O)O)c1I
inactive: all assays above

O=C(CCCN1CCC(O)(c2cccc(C(F)(F)F)c2)CC1)c1ccc(F)cc1
inactive: all assays above

O=c1[nH]c(=O)n([C@H]2C[C@H](O)[C@@H](CO)O2)cc1I
inactive: all assays above

O=S(O)CO
inactive: all assays above

OC[C@]1(O)OC[C@@H](O)[C@H](O)[C@@H]1O
inactive: all assays above

CCCCCCCCCCCCN(CCCCCCCCCCCC)CCCCCCCCCCCC
inactive: all assays above

C=COCC1CCC(CO)CC1 (stereo unspecified)
inactive: all assays above

CCCCCOC(=O)CCCCC
inactive: all assays above

O=C1CCCCCCCCCCCN1
inactive: all assays above

CCN(CC)CCOCCOC(=O)C1(c2ccccc2)CCCC1
inactive: all assays above

CC(C)NCC(O)c1ccc(NS(C)(=O)=O)cc1 (stereo unspecified)
inactive: all assays above

COC(=O)c1cc(C(=O)OC)cc(S(=O)(=O)O)c1
inactive: all assays above

CCCc1cc(C(N)=S)ccn1
inactive: all assays above

O=C(O)CCCl
inactive: all assays above

O=C(O)CCCc1ccccc1
inactive: all assays above

CCN(CC)CCNC(=O)c1cc(S(C)(=O)=O)ccc1OC
inactive: all assays above

Source: PubChem BioAssay (Tox21)
